Compounds without any hit were thinned out: in the full panel of roughly 83,000, 20% have a hit.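 Interpretation: 100, growth as untreated; towards 0, rising growth inhibition; 0, no net growth; 0 to -100, cell death. Compounds scoring below 10 were considered active.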 Values without a mark were called inactive. Active and inactive are the calls of the source.

Assay in all cases: NCI-60 one-dose screen, 48 h (100 = growth as untreated, 0 = no growth, -100 = all killed)
One assay deals with RPMI-8226 leukemia. Particulars: 10 µM.
Another assay deals with OVCAR-8 ovarian. Particulars: 10 µM.
Another assay concerns OVCAR-5 ovarian. Particulars: 10 µM.
Another assay concerns OVCAR-4 ovarian. The following applies: 10 µM.
The next assay relates to SK-OV-3 ovarian. The following applies: 10 µM.
For a further assay, the system named is IGROV1 ovarian. Particulars: 10 µM.
The next assay has as its system OVCAR-3 ovarian. Particulars: 10 µM.
The next assay deals with HS 578T breast. The following applies: 10 µM.
In the next assay the test system is NCI/ADR-RES ovarian. Particulars: 10 µM.
For a further assay, the system named is BT-549 breast. The following applies: 10 µM.
The next assay has as its system MDA-MB-435 melanoma. The following applies: 10 µM.
The next assay has as its system SW-620 colon. Particulars: 10 µM.
Another assay relates to MCF7 breast. Particulars: 10 µM unless noted.
Another assay concerns HCT-116 colon. Particulars: 10 µM.
For the next assay, the system named is HCC-2998 colon. The following applies: 10 µM.
A further assay deals with KM12 colon. The following applies: 10 µM.
For the next assay, the system named is T-47D breast. Particulars: 10 µM.

For the molecule `Cc1cc2nc(CC(=O)c3ccccc3)c(=O)[nH]c2cc1C`, the growth is 103% in the assay on RPMI-8226 leukemia; 94.7% in the assay on OVCAR-8 ovarian; 116% with OVCAR-5 ovarian; 102% with OVCAR-4 ovarian; 102% in the assay on SK-OV-3 ovarian; 91.9% in the assay on IGROV1 ovarian. Moreover, the growth in the assay on OVCAR-3 ovarian was 109%; with HS 578T breast, 73.8%; with NCI/ADR-RES ovarian, 94.6%; in the assay with BT-549 breast, 89.6%; in the assay with MDA-MB-435 melanoma, 106%; with SW-620 colon, 94.3%. Further, the growth in the assay with MCF7 breast is 78.1%; in the assay on HCT-116 colon, 80.3%; in the assay on HCC-2998 colon it was 110%; in the assay with KM12 colon it was 100%.

Take `CC1CCC(C(=O)O)N1` (stereo not drawn): the growth in the assay with RPMI-8226 leukemia is 105%; in the assay on OVCAR-8 ovarian, 112%; with OVCAR-5 ovarian, 91.5%; with OVCAR-4 ovarian, 99%; in the assay on SK-OV-3 ovarian, 94.2%; with IGROV1 ovarian it was 101%. Further, the growth is 109% in the assay on OVCAR-3 ovarian; 106% in the assay on HS 578T breast; 93% in the assay on NCI/ADR-RES ovarian; 86.4% with T-47D breast; 102% with BT-549 breast; 111% in the assay on MDA-MB-435 melanoma. For the same molecule, the growth was 113% in the assay on SW-620 colon; 95% with MCF7 breast; 102% in the assay with HCT-116 colon; 97.8% in the assay with HCC-2998 colon; 106% with KM12 colon.

In the case of `S=C1NCc2cncnc2N1`, the growth with RPMI-8226 leukemia is 102%; with OVCAR-8 ovarian it was 104%; in the assay on OVCAR-5 ovarian it was 97.8%; in the assay with OVCAR-4 ovarian, 105%; with SK-OV-3 ovarian, 102%; in the assay with IGROV1 ovarian, 111%. Moreover, the growth with OVCAR-3 ovarian is 112%; in the assay with HS 578T breast, 105%; with NCI/ADR-RES ovarian it was 106%; in the assay with T-47D breast, 105%; in the assay on BT-549 breast, 100%; in the assay on SW-620 colon, 109%. In addition, the growth is 93.4% with MCF7 breast, 99.1% in the assay on HCT-116 colon, 106% in the assay on HCC-2998 colon and 106% in the assay with KM12 colon.

For `CCOC(=O)c1cc(/C=C/c2cccc(Cl)c2)on1`, the growth with RPMI-8226 leukemia was 4.16% (active); in the assay on OVCAR-8 ovarian it was 99.5%; in the assay on OVCAR-5 ovarian, 101%; in the assay with OVCAR-4 ovarian, 83.7%; in the assay on SK-OV-3 ovarian, 111%; with IGROV1 ovarian it was 93.9%. Besides, the growth is 99.1% in the assay with OVCAR-3 ovarian; 76.4% in the assay with HS 578T breast; 91% with NCI/ADR-RES ovarian; 87.2% in the assay on BT-549 breast; 83% with MDA-MB-435 melanoma; 84.2% in the assay with SW-620 colon. For the same molecule, the growth was 13.9% with MCF7 breast, -57.7% (active) with HCT-116 colon, 97.2% with HCC-2998 colon and 57.4% in the assay on KM12 colon.

With `Oc1ccc(O)cc1`, the growth in the assay with RPMI-8226 leukemia is 67.6%; in the assay on OVCAR-8 ovarian it was 94.6%; with OVCAR-5 ovarian, 123%; in the assay on OVCAR-4 ovarian it was 105%; with SK-OV-3 ovarian, 114%; in the assay on IGROV1 ovarian, 108%. Moreover, the growth in the assay with OVCAR-3 ovarian is 109%; in the assay on HS 578T breast, 104%; in the assay on NCI/ADR-RES ovarian, 92.4%; in the assay with T-47D breast it was 114%; in the assay on BT-549 breast, 82.7%; in the assay on MDA-MB-435 melanoma it was 99.7%. The growth in the assay with SW-620 colon was 112%; with HCT-116 colon, 107%; in the assay on HCC-2998 colon it was 114%; in the assay on KM12 colon it was 103%.

Regarding `O=C(Cc1nc2ccc([N+](=O)[O-])cc2nc1CC(=O)c1cccnc1)c1cccnc1`, the growth was 94.5% with RPMI-8226 leukemia; 31.2% in the assay on OVCAR-8 ovarian; 101% with OVCAR-5 ovarian; 57.7% with OVCAR-4 ovarian; 47.9% in the assay with SK-OV-3 ovarian; 73.9% with IGROV1 ovarian. Further, the growth in the assay on OVCAR-3 ovarian is 65.1%; with HS 578T breast, 7.13% (active); in the assay on NCI/ADR-RES ovarian, 30.4%; with BT-549 breast, 8.87% (active); in the assay on MDA-MB-435 melanoma, 89.8%; in the assay on SW-620 colon it was 81.3%. The growth was 47.4% in the assay on MCF7 breast, 50.5% in the assay on HCT-116 colon, 96.2% in the assay on HCC-2998 colon and 63.1% in the assay on KM12 colon.

`COc1ccccc1NC(=O)C1=C(C)NC(C)=C(C(=O)Nc2ccccc2OC)C1c1cccc([N+](=O)[O-])c1`: the growth in the assay on RPMI-8226 leukemia is 51.9%; in the assay on OVCAR-8 ovarian it was 74.4%; in the assay on OVCAR-5 ovarian, 81.9%; in the assay with OVCAR-4 ovarian, 70.2%; in the assay with SK-OV-3 ovarian, 74.4%; with IGROV1 ovarian, 69.7%. For the same molecule, the growth with OVCAR-3 ovarian was 82.9%; in the assay with HS 578T breast, 60.9%; in the assay on NCI/ADR-RES ovarian, 66.3%; in the assay with BT-549 breast, 73.6%; in the assay with MDA-MB-435 melanoma, 75.4%; in the assay on SW-620 colon it was 88%. Moreover, the growth in the assay with MCF7 breast was 47.8%; in the assay on HCT-116 colon it was 44.9%; in the assay on HCC-2998 colon, 76.9%; with KM12 colon, 67.3%.

`CCOC(=O)CCCS(C)(=O)=O`: the growth in the assay on RPMI-8226 leukemia is 124%; in the assay on OVCAR-8 ovarian it was 108%; in the assay with OVCAR-5 ovarian it was 97.4%; with OVCAR-4 ovarian, 103%; in the assay with SK-OV-3 ovarian, 103%; in the assay on IGROV1 ovarian, 120%. Besides, the growth in the assay with OVCAR-3 ovarian was 127%; in the assay with HS 578T breast it was 101%; with NCI/ADR-RES ovarian, 103%; with T-47D breast it was 102%; in the assay on BT-549 breast, 100%; with MDA-MB-435 melanoma, 119%. Also, the growth was 105% in the assay on SW-620 colon; 92.6% with MCF7 breast; 110% in the assay on HCT-116 colon; 91% in the assay with HCC-2998 colon; 108% in the assay on KM12 colon.

As to `O=[N+]([O-])c1ccc(-c2noc(-c3cccs3)n2)cc1`, the growth in the assay on RPMI-8226 leukemia was 96.5%; with OVCAR-8 ovarian it was 86.6%; with OVCAR-5 ovarian, 98.5%; in the assay on OVCAR-4 ovarian, 71.6%; in the assay on SK-OV-3 ovarian it was 95.2%; in the assay on IGROV1 ovarian, 96%. Besides, the growth in the assay on OVCAR-3 ovarian was 106%; with HS 578T breast, 60.3%; in the assay on NCI/ADR-RES ovarian it was 82.4%; in the assay with BT-549 breast, 78.3%; with MDA-MB-435 melanoma it was 94.2%; in the assay with SW-620 colon, 90.4%. Besides, the growth with MCF7 breast is 63.2%; with HCT-116 colon it was 47.5%; in the assay with HCC-2998 colon, 99.9%; with KM12 colon it was 88.5%.

For `CCOc1ccccc1/C=N/Nc1nc2ccccc2o1`, the growth in the assay with RPMI-8226 leukemia is 105%; with OVCAR-8 ovarian, 108%; with OVCAR-5 ovarian, 97.3%; with OVCAR-4 ovarian, 41.9%; in the assay with SK-OV-3 ovarian it was 94.2%; with IGROV1 ovarian, 116%. Further, the growth in the assay on OVCAR-3 ovarian was 122%; with HS 578T breast it was 101%; with NCI/ADR-RES ovarian, 97.6%; with T-47D breast, 23.4%; in the assay with MDA-MB-435 melanoma, 113%; in the assay with SW-620 colon it was 102%. The growth in the assay on MCF7 breast was 7.97% (active); in the assay on HCT-116 colon it was 102%; in the assay on HCC-2998 colon, 62.2%; with KM12 colon it was 86.4%.

With `NNc1ccccc1C(=O)O`, the growth with RPMI-8226 leukemia was 112%; in the assay on OVCAR-8 ovarian, 110%; with OVCAR-5 ovarian, 88.9%; in the assay with OVCAR-4 ovarian, 111%; in the assay on SK-OV-3 ovarian it was 115%; in the assay on IGROV1 ovarian, 118%. For the same molecule, the growth in the assay on OVCAR-3 ovarian was 119%; in the assay with HS 578T breast, 108%; in the assay on NCI/ADR-RES ovarian, 107%; in the assay on T-47D breast, 107%; with BT-549 breast it was 103%; with MDA-MB-435 melanoma, 116%. Moreover, the growth in the assay on SW-620 colon was 101%; in the assay on MCF7 breast, 104%; in the assay on HCT-116 colon, 112%; in the assay on KM12 colon, 108%.

`Cc1cc(=O)cc(C)n1-c1ccccc1`: the growth with RPMI-8226 leukemia was 97.6%; with OVCAR-8 ovarian it was 109%; in the assay on OVCAR-5 ovarian it was 98.3%; with OVCAR-4 ovarian, 100%; in the assay on SK-OV-3 ovarian, 94.7%; in the assay with IGROV1 ovarian, 114%. The growth with OVCAR-3 ovarian was 120%; in the assay with HS 578T breast, 113%; with NCI/ADR-RES ovarian it was 98.9%; with T-47D breast, 91.7%; with SW-620 colon, 107%; in the assay with MCF7 breast, 94.4%. The growth in the assay with HCT-116 colon is 98.4%; with HCC-2998 colon, 107%; with KM12 colon, 104%.

Values taken from PubChem BioAssay (NCI).
